DUX4 inh: blocks DUX4-driven transcriptional activation; 293T-iDUX4 ZSCAN4-Gaussia luciferase reporter, 24 h; hits give low values; activity change, negative = inhibition, % (no concentration beside the values); 37,000 tested, 0.8% active;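 active means mean inhibition of at least 10% in the main channel, exceeding the control channel by a set limit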
A number is an active result; 0 = inactive; ! = not active in a repeat. The entries come from a sample that favours hits as a whole.

SMILES	DUX4 inh
COc1ccc2c3c(n(C)c2c1)[C@H](CO)N(C(=O)NC1CCCC1)CC31CCN(C(C)=O)CC1	0
O=S(=O)(NCC[C@H]1CC[C@H](NS(=O)(=O)c2cccc(Cl)c2)[C@@H](CO)O1)c1cccc(F)c1	0
CCS(=O)(=O)N1CC2(CN[C@@H](CO)c3c2c2ccc(OC)cc2n3C)C1	0
CN1c2ccc(-c3cccc(F)c3)cc2[C@H]2[C@H](CCN2C(=O)c2ccncc2)[C@@H]1CO	0
O=C(Nc1cccc(F)c1)N1CC(=O)N2[C@H](CO)[C@@H](c3ccc(C#CCC4CCCC4)cc3)[C@@H]2C1	0
COc1ccc([C@H]2C/C=C\C[C@H](c3ccccc3)NC(=O)CCC(=O)N2)c(OC)c1	0
O=C(Nc1cccc(F)c1)N1CCCCN2[C@H](C1)[C@@H](c1ccc(-c3ccncc3)cc1)[C@@H]2CO	0
COc1ccc(C#Cc2ccc([C@H]3[C@H](CO)N4CCCCN(S(=O)(=O)c5ccccc5)C[C@@H]34)cc2)cc1	-30.2
C[C@@H]1COCn2nncc2CC[C@H](C)C(=O)N1	0
CS(=O)(=O)N1C[C@@H]2N[C@H](C1)[C@@H]2c1ccc(-c2ccccc2)cc1	-51
O=C(c1cccc(F)c1)N1CC[C@@H]2[C@H]1c1cc(C#Cc3ccc(F)cc3)ccc1N[C@@H]2CO	-14.0
COc1ccc2c3c([nH]c2c1)[C@@H](CO)N(C(=O)c1ccccc1)CC31CCN(C)CC1	0
C[C@H]1CN([C@@H](C)CO)C(=O)c2cc(NC(=O)NC3CCCCC3)ccc2O[C@H]1CN(C)Cc1ccncc1	0
COc1ccccc1S(=O)(=O)N1C[C@@H]2N[C@H](C1)C2c1ccc(-c2ccccc2C)cc1 (some centres undefined)	-42!
C[C@@H]1CN([C@H](C)CO)C(=O)c2ccccc2-c2ccccc2CO[C@@H]1CN(C)Cc1ccc2c(c1)OCO2	0
O=C(c1ccc(F)cc1)N1CC[C@H]2[C@H](CO)Nc3ccc(C#Cc4ccccc4F)cc3[C@H]21	0
OC[C@H]1[C@@H](c2ccc(C#Cc3cccnc3)cc2)[C@H]2CN(Cc3ccccc3F)CCCCN21	-42.7
C[C@@H]1CCCCO[C@H](CN(C)C(=O)Nc2ccc3c(c2)OCO3)[C@@H](C)CN([C@H](C)CO)C(=O)c2cc(NC(=O)C3CCCCC3)ccc2O1	0
Cc1noc(C)c1S(=O)(=O)N(C)C[C@@H]1OCCCC[C@@H](C)Oc2ccc(NC(=O)Nc3cccc4ccccc34)cc2C(=O)N([C@H](C)CO)C[C@H]1C	0
COc1ccc2c3c(n(C)c2c1)[C@@H](CO)N(C(=O)c1ccccc1)CC31CCN(CC2CC2)CC1	0
C/C=C/c1ccc([C@H]2[C@H](CO)N[C@H]2CN(C(=O)C2CCC2)C(C)C)cc1	0
O=C(Cc1ccccc1)N1CC[C@H]2[C@H](CO)Nc3ccc(C#Cc4cccc(F)c4)cc3[C@H]21	0
CNC[C@@H]1Oc2ncc(Br)cc2C(=O)N([C@H](C)CO)C[C@H]1C	0
CCCC(=O)N1CC2(CCN(C(=O)NC(C)C)CC2)c2c([nH]c3cc(OC)ccc23)[C@H]1CO	0
C[C@@H]1CN([C@H](C)CO)S(=O)(=O)c2ccc(C#C[C@@H](C)O)cc2O[C@H]1CN(C)C(=O)Cc1ccccn1	0
SMILES	DUX4 inh
COc1cccc(S(=O)(=O)N2CCCCN3[C@H](CO)[C@@H](c4ccc(-c5cccnc5)cc4)[C@H]3C2)c1	0
O=C1CNC[C@@H]2[C@@H](c3ccc(C#Cc4cccnc4)cc3)[C@@H](CO)N12	-19.5
CC(C)CC#Cc1cnc2c(c1)C(=O)N([C@@H](C)CO)C[C@H](C)[C@@H](CN(C)C(=O)c1cccnc1)O2	0
COc1ccccc1-c1ccc(C2[C@@H]3CN(C(=O)c4cccnc4)C[C@H]2N3)cc1 (some centres undefined)	0
C[C@@H]1CN([C@H](C)CO)C(=O)c2ccccc2-c2ccccc2CO[C@@H]1CN(C)CC1CC1	0
C/C=C/c1ccc(C2[C@H]3CNC[C@@H]2N3Cc2ccc3c(c2)OCO3)cc1 (some centres undefined)	0
CCCNC(=O)N1CC2(C1)[C@H](c1ccccc1)[C@H](CO)N2Cc1ccc(F)cc1	0
CCS(=O)(=O)N1CCCCN2[C@H](CO)[C@H](c3ccc(-c4ccccc4C)cc3)[C@H]2C1	0
C[C@@H]1CN([C@H](C)CO)C(=O)c2cc(-c3ccccc3)cnc2O[C@H]1CN(C)C(=O)c1ccccn1	0
CC(C)CC#Cc1ccc([C@@H]2[C@@H](CO)N3C(=O)CN(C(=O)Cc4ccccc4)C[C@H]23)cc1	0
COCC(=O)N1CCC2(CC1)CN(Cc1cccc(OC)c1)[C@H](CO)c1c2c2ccc(OC)cc2n1C	0
C[C@@H]1CN([C@@H](C)CO)C(=O)c2ccccc2-c2ccccc2CO[C@@H]1CN(C)Cc1ccc(O)cc1	0
O=C(Cc1ccncc1)N1CC[C@@H]2[C@H](CO)Nc3ccc(-c4ccccc4F)cc3[C@@H]21	-48.0
COc1ccc2c3c(n(C)c2c1)[C@H](CO)NCC31CN(Cc2ccc(Cl)cc2)C1	-48.2
Cc1cccc(-c2ccc(C3[C@@H]4CNC[C@H]3N4)cc2)c1 (some centres undefined)	0
C[C@@H](O)C#Cc1ccc([C@H]2[C@@H](CO)N3CCCCN(S(=O)(=O)c4ccccc4)C[C@H]23)cc1	0
COc1ccc(C#Cc2ccc3c(c2)[C@@H]2[C@@H](CCN2C(=O)c2cccc(F)c2)[C@@H](CO)N3)cc1	0
Cc1ccccc1S(=O)(=O)N1[C@H](C#N)[C@H](c2ccc(-c3ccc(F)cc3)cc2)[C@H]1CO	0
Cc1ccccc1S(=O)(=O)N1[C@@H]2CNC[C@H]1C2c1ccc(-c2cccc(C#N)c2)cc1 (some centres undefined)	0
O=C(Nc1ccc(F)cc1)N1CCCCN2[C@H](C1)[C@H](c1ccc(-c3cccc(F)c3)cc1)[C@@H]2CO	0
O=C(C[C@H]1CC[C@@H]2[C@H](COC[C@@H](O)CN2S(=O)(=O)c2ccccc2F)O1)NCc1ccccc1Cl	0
O=C1CNC[C@@H]2[C@H](c3ccc(C#CC4CCCCC4)cc3)[C@@H](CO)N12	0
CN1c2ccc(-c3cccc(F)c3)cc2[C@@H]2[C@@H](CCN2C(=O)C2CCC2)[C@H]1CO	-35.4
CCC(=O)N1CC[C@@H]2[C@@H](CO)N(C)c3ccc(-c4cccc(F)c4)cc3[C@@H]21	0
C[C@H](CO)N1C[C@H](C)[C@@H](CN(C)Cc2ccccc2C(F)(F)F)OCc2ccccc2-c2c(n(C)c3ccccc23)C1=O	-45.9
Cc1ccccc1-c1ccc(C2[C@@H]3CN(Cc4cccnc4)C[C@H]2N3)cc1 (some centres undefined)	-24
COCC#Cc1ccc([C@@H]2[C@@H](CO)N3C(=O)CN(C(=O)Nc4ccccc4F)C[C@@H]23)cc1	0
COc1ccc2c3c(n(C)c2c1)[C@@H](CO)NCC31CN(Cc2ccc(-c3ccccn3)cc2)C1	0
